Compounds with a hit are over-represented: about 14% of the library has one in this group of screens.
Pf growth 96h – Primary qHTS for delayed death inhibitors of the malarial parasite plastid, 96 hour incubation; P. falciparum luciferase reporter growth, 96 h; Potency, µM (top dose mostly 28.7 µM), hits mostly inhibitors; 6.9% of 320,000 active; AID 504834, 2011
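P. falciparum expressing integrated firefly luciferase, in erythrocytes at 2% hematocrit, 0.05% parasitemia, incubated with compounds 96 h at 37 C, 5% CO2. Growth inhibition read as loss of luminescence; two-generation exposure targets delayed-death apicoplast inhibitors.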
LASV entry inh – qHTS for Inhibitors of binding or entry into cells for Lassa Virus | Lassa virus pseudotype entry inhibition, cell reporter | Potency, µM (titrated, usually from 37.9 µM), most hits filed as inhibitors | 1.2% of 300,000 active | AID 540256, 2011; calls by dose curve; tested in HEK293 cells; note: nearly all actives have a fitted effect of over 50% in size
HCV inh – qHTS Assay for Inhibitors of Hepatitis C Virus (HCV) | Huh7.5.1 HCVcc-Cre infection, luciferase reporter, 44 h | Potency, µM (top dose mostly 41.8 µM), hits mostly inhibitors | 3.4% of 340,000 active
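Reporter virus HCVcc-Cre (~0.5 moi) infects cells exposed to compound; seeding density 1,000 cells/well with 4 h settling beforehand. Luminescence, 15 sec read, taken 44 h post-infection following a 15 min RT substrate incubation.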
Pf growth 48h – Primary qHTS for delayed death inhibitors of the malarial parasite plastid, 48 hour incubation; Potency, µM (series often up to 28.7 µM), actives largely listed as inhibitors; P. falciparum luciferase growth in erythrocytes, 48 h; 5.9% of 310,000 active
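Cell-based growth assay: transgenic P. falciparum expressing firefly luciferase, cultured in red cells within RPMI 1640 containing 0.5% w/v Albumax, 24 mM bicarbonate and gentamycin. A drop in luciferase activity indicates inhibition.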
HCMV inh – qHTS Assay for inhibitors of the human cytomegalovirus (HCMV) | HFF cells, HCMV-luciferase reporter, 72 h; active compounds read low | activity change, negative = inhibition, % at 57.5 µM | 4.5% of 410,000 active | AID 1259415, 2018; in the data active = activity change below about -60%; inconclusive = no clear call, values can overlap the other calls; inactive = above about -39%
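Cell-based, HFFs, 1000 cells/well, 16 h 37C; cpds in DMSO + HCMV-luc, MOI 1 PFU/cell; 72 h 37C; OneGlo luminescence after 5 min RT; norm. to buffer vs Salinomycin 10uM.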
Marburg entry inh – qHTS for inhibitors of binding or entry into cells for Marburg Virus; Marburg virus pseudotyped entry inhibition, cell reporter; Potency, µM (doses to about 37.8 µM), usual class: inhibitors; 1.8% of 300,000 active; AID 540276, 2011; calls by dose curve; tested in HEK293 cells
Numbers stand for hits; - = inactive; ? = inconclusive; . = no result given; [ ] = remark or other dose. Unless noted, calls come from the whole dose curve; as a rule, active = well fitted inhibition curve with a large enough effect; inconclusive = small, poorly fitted or top-dose-only effect, or another doubt; inactive = no such curve, though single readings can be large or run the other way.

SMILES | Pf growth 96h | LASV entry inh | HCV inh | Pf growth 48h | HCMV inh | Marburg entry inh
CCOC(=O)CSc1nc(C2CC2)cc(-c2ccc(Cl)cc2)c1C#N | - | - | - | 10µM | - | -
COc1ccc2c(CNCc3cccs3)c(C(=O)O)n(Cc3ccccc3F)c2c1 | . | - | . | . | - | .
O=C(Nc1ccc(NC(=O)c2ccc(Cl)c(S(=O)(=O)N3CCOCC3)c2)cc1)c1ccccc1 | - | ? | ? | - | - | ?
Oc1ccc(Cl)cc1CNc1cccc2cccnc12 | - | . | - | ? | - | .
O=C1NC[C@H](CCCCN2C[C@H](Cc3ccccc3)N(Cc3ccccc3)C(=O)C2=O)N(CCC2CCCCC2)C1=O | . | . | . | . | - | .
CC(=O)NC1=NN(C(C)=O)C2(CCCCC2)S1 | - | - | 2.8µM | - | - | -
C[C@@H]1CN([C@@H](C)CO)C(=O)CCCn2cc(nn2)CO[C@H]1CN(C)C(=O)Nc1cccc(F)c1 | . | . | . | . | - | .
Cc1ccccc1-c1ncnn1-c1sc2c(c1C#N)CCCCC2 | . | - | . | . | - | .
Cc1oc2cc3oc(=O)c(CCC(=O)NCCCn4ccnc4)c(C)c3cc2c1C | ? | . | ? | - | - | .
CN1C(=O)N(C)C(=O)C2(Cc3cc([N+](=O)[O-])ccc3N3CCN(C(=O)c4ccccc4)CC32)C1=O (stereo not drawn) | - | . | - | ? | - | -
O=C(c1cc2c(s1)CCCC2)N1CCN(S(=O)(=O)c2ccccc2C(F)(F)F)CC1 | 11.7µM | ? | - | ? | - | -
CCCCC(=O)OC1CCC2C3CCc4cc(O)ccc4C3CCC12C (stereo not drawn) | . | . | - | . | ? | .
CCC1CCCCN1C(=O)Cn1c(=O)n(CCC(=O)NCc2ccco2)c(=O)c2sccc21 (stereo not drawn) | 5.2µM | ? | - | - | - | -
Cc1noc(C)c1COc1ccc(C(=O)OCC(=O)OC(C)(C)C)cc1 | - | . | - | - | - | ?
CCOC(=O)C1CCCN(c2ncnc3c2[nH]c2cccc(OC)c23)C1 (stereo not drawn) | . | . | . | 12µM | . | -
COc1ccc(C(=O)CSc2n[nH]c(-c3ccco3)n2)cc1 | 1.2µM | - | - | - | - | -
O=C(O)c1ccc2c(c1)C(=O)N([C@]1(C(=O)O)CC1c1ccccc1)C2=O (stereo partly drawn) | - | . | . | - | . | .
Cc1oncc1C(=O)Nc1ccc2ccccc2c1 | - | . | - | - | - | .
O=C1c2ccccc2C(=O)c2cc(N3CCCCC3)ccc21 | . | 3.2µM | ? | . | - | 4µM
CC(SCc1ccccc1)C(=O)N/N=C/c1ccc2c(c1)OCO2 (stereo not drawn) | - | ? | - | - | ? | -
Cc1ccc(NC(=O)CSc2nnc(COc3ccc(C#N)cc3)n2-c2ccccc2)cc1C | 10.4µM | ? | ? | ? | - | 7.3µM
CCNc1nc(NCC)n2c(SCC(=O)Nc3ccc(CC)cc3)nnc2n1 | ? | - | ? | 10.4µM | . | -
CCOC(=O)CN(C(=O)CSc1nnc2c(n1)[nH]c1ccccc12)c1ccccc1 | ? | - | ? | 7.4µM | - | -
COC(=O)[C@]1(CC(C)C)N[C@H](c2ccc(SC3CCCCC3)c(OC)c2)[C@@H]2C(=O)N(C)C(=O)[C@@H]21 | 8.3µM | . | ? | ? | - | .
CC(C)C[C@@H](CN1CCC[C@@H]1CN1C(=S)NC[C@@H]1Cc1ccccc1)N1C[C@H](Cc2ccc(O)cc2)N(CC2CCCCC2)C1=S | . | . | . | . | - | .
SMILES | Pf growth 96h | LASV entry inh | HCV inh | Pf growth 48h | HCMV inh | Marburg entry inh
CCOc1ccc(C(=O)/C=C/c2cn(CN3CCN(C)CC3)c3ccccc23)cc1 | ? | - | ? | - | - | -
CC(C)OC(=O)CSc1nnc(-c2cnccn2)n1C | 10µM | - | - | - | - | -
Cc1ccc(C(C(=O)NC2CCCCC2)N(Cc2ccco2)C(=O)Cn2cnc3ccccc32)cc1 (stereo not drawn) | - | ? | - | 12µM | - | ?
O=C(O)[C@@H]1CC(O)CN1C(=O)CCc1c[nH]c2ccccc12 (stereo partly drawn) | - | - | - | - | - | -
CCN1CCN(Cc2c(O)ccc3oc(C)c(C(=O)Nc4cccc(C(F)(F)F)c4)c23)CC1 | . | ? | . | . | - | ?
C[C@@H](NC(=O)[C@@H]1CCCN1C(=O)[C@@H]1CCCN1C(=O)c1cccc2ccccc12)c1ccccc1 | . | . | . | . | - | .
COc1ccc(Nc2nc(N)c([N+](=O)[O-])c(N3CCCC3)n2)cc1 | 13.1µM | . | ? | ? | - | .
Cc1ccc(NC2=C(Cl)C(=O)OC2OC(C)C)cc1 (stereo not drawn) | 13.1µM | . | - | - | - | .
COc1ccc(N2CCN(C(=O)COc3ccc(S(=O)(=O)N4CCOCC4)cc3C)CC2)cc1 | ? | - | - | - | - | -
CCOc1nc(Nc2ccc([N+](=O)[O-])cc2)nc(NC(C)(C)C)n1 | - | ? | ? | ? | - | ?
CC1=C(C(N)=O)C(c2cccc(Br)c2)n2nc(SCc3ccccc3Cl)nc2N1 (stereo not drawn) | . | - | . | . | - | .
CCNc1nc(Oc2ccc(=O)[nH]n2)nc(N2CCOCC2)n1 | - | - | - | . | - | ?
COc1ccc(-c2nc(CS(=O)CC(=O)NCCc3ccccc3)c(C)o2)cc1OC (stereo not drawn) | . | - | . | . | - | -
COc1ccc(NC(=O)N2c3ccc(OC)cc3C(C)=CC2(C)C)cc1 | - | - | - | - | - | -
COc1ccc(-n2nc3cc(C)c(NC(=O)COc4cccc(C)c4)cc3n2)cc1 | . | - | . | . | - | .
COc1ccc(Nc2c(-c3ccccn3)nc3ccc(Cl)cn23)cc1 | . | - | . | . | - | -
O=C(CN1N=C(c2ccc(Cl)cc2)CCC1=O)NCCc1ccc(Cl)cc1 | . | - | . | . | - | .
COc1ccccc1C(CNC(=O)c1oc2ccccc2c1C)N1CCCC1 (stereo not drawn) | 13.1µM | - | - | ? | ? | -
O=C(C1CCCO1)N1CCN(C(=S)Nc2ccc(Cl)c(Cl)c2)CC1 (stereo not drawn) | - | 10µM | - | - | - | ?
CC(C(=O)NC1CCCC1)n1c(-c2ccncc2)nc2ccccc21 (stereo not drawn) | . | . | . | . | - | .
COc1cccc(Nc2c3c(nc4c(-c5ccccc5)c(C)nn24)CCC3)c1 | 11.7µM | ? | ? | ? | -63.4 | ?
CCCS(=O)(=O)NC(=O)C1(C)CCN(C(=O)Cc2ccc(F)cc2)C1 (stereo not drawn) | . | . | . | . | - | .
CC1CCCCN1Cc1nc2ccccc2c(=O)[nH]1 (stereo not drawn) | 0.019µM | ? | - | - | - | -

Assay outcomes deposited in PubChem by National Center for Advancing Translational Sciences (NCATS).
